# Test results published in PubChem BioAssay.
# Calls of active or inactive are those of the source. Unless noted, no rule for the calls is given here.
# Experiments:
# [1] = compounds binding Alexa647 anti-His antibody – biochemical, small-molecule microarray, 635 nm fluorescence, artefact control for SMM control protein annotation, primary screen (AID 1128); details: higher = more signal;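 also: score merges feature fluorescence with signal-to-noise for each printed compound spot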
# [2] = system: Human papillomavirus type 1a E7 protein (residues 1-88); test: HPV1a E7 small-molecule binders, primary screen, biochemical, small-molecule microarray, residues 1-88, 635 nm (AID 1129); details: small-molecule microarray binding, fluorescence 635 nm; higher = more signal
# [3] = target: Focal adhesion kinase 1 (Homo sapiens) (UniProt Q05397); test: PTK2 protein binding on printed compound slides – biochemical, small-molecule microarray, 635/667 nm fluorescence, BSA, DTT, primary screen (AID 1130); details: 635 nm fluorescence, higher = more signal;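 also: composite of spot emission at 667 nm and signal to noise over triplicate slides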
# [4] = system: Fibrinogen (Alexa647-labelled); test: Alexa647-fibrinogen binding to printed small molecules – biochemical, small-molecule microarray, 635/667 nm fluorescence, artefact control for SMM control-protein annotation, profiling panel (AID 1131); details: fibrinogen-A647 binding fluorescence, higher = more signal;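 also: z-score merges 667 nm fluorescence with per-spot signal-to-noise over triplicate slides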
# [5] = target: Follistatin (Homo sapiens) (UniProt P19883); test: FST protein binding to printed compounds – biochemical, small-molecule microarray, 635/667 nm fluorescence, primary screen (AID 1132); details: 635 nm fluorescence, higher = more signal
# [6] = target: Fibroblast growth factor 2 (Homo sapiens) (UniProt P09038); test: basic fibroblast growth factor binding to printed compounds – biochemical, small-molecule microarray, 635/667 nm fluorescence, primary screen (AID 1133); details: FGF2, fluorescence 635/667, higher = more signal
# [7] = JC-1 mitochondrial potential readout, lung cancer cells – cell-based, A549, JC-1 fluorescence, basal, 24 h, 100 nL, profiling panel (AID 1138); details: higher = more signal;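 also: A549 lung adenocarcinoma cells under basal conditions with no added stimulus; test concentration not given here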
# [8] = system: Lefty1; test: Lefty1 protein binding to printed compounds – biochemical, small-molecule microarray, 635/667 nm fluorescence, primary screen (AID 1139); details: fluorescence 635/667, higher = more signal
# [9] = system: wheat germ agglutinin (Triticum aestivum), Alexa647-labelled; test: Alexa647-WGA lectin binding to printed small molecules – biochemical, small-molecule microarray, 635/667 nm fluorescence, artefact control for SMM control-protein annotation, profiling panel (AID 1140); details: WGA-A647 binding, 635 nm fluorescence, higher = more signal;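 also: score merges 667 nm feature emission with signal to noise over triplicate slides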
# [10] = target: Luciferin 4-monooxygenase (Photinus pyralis) (UniProt P08659); test: inhibition of purified Photinus pyralis luciferase – biochemical, luminescence, purified enzyme, 2006 set, primary screen (AID 1141); details: purified firefly luciferase, SteadyGlo luminescence, 30 min; higher = more signal, called active from +8 up or from −8 down;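 also: cell-free assay with purified firefly luciferase at 100 ng per well in PBS; test concentration not given here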
# [11] = system: Wnt5a (protein binding on small-molecule microarray); test: small molecules binding Wnt5a protein – biophysical, small-molecule microarray, 635/667 nm fluorescence, primary screen (AID 1142); details: 635 nm fluorescence, higher = more signal;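 also: fluorescence read at 667 nm with signal to noise per printed feature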
# [12] = ATP-based viability of Huh7 replicon cells – cell-based, CellTiter-Glo luminescence, basal, 48 h, cytotoxicity control for HCV replication inhibitor project, primary screen (AID 1143); details: higher = more signal, called active from +8 up or from −8 down;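 also: Huh7 hepatoma cells carrying a hepatitis C replication reporter with no stimulus; test concentration not given here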
# [13] = Pseudomonas biofilm growth suppression – PAO1 strain, BacTiter-Glo luminescence, LB-PBS, primary screen (AID 1144); details: P. aeruginosa PAO1 biofilm, 12 h, higher = more signal
# [14] = basal CRE-LacZ reporter activity in PC12 – cell-based, unstimulated, primary screen (AID 1145); details: no forskolin, luminescence, 4.5 h, higher = more signal, called active from +8 up or from −8 down
# [15] = forskolin-driven CRE-LacZ activity in PC12 – cell-based, CRE-LacZ reporter, forskolin-stimulated, primary screen (AID 1146); details: luminescence, 4.5 h, higher = more signal, called active from +8 up or from −8 down;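 also: PC12 cells with 6xCRE LacZ reporter stimulated by forskolin 10 µM; beta-galactosidase reporter signal reflecting CREB driven transcription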
# [16] = target: Streptavidin (Streptomyces avidinii) (UniProt P22629); test: compounds binding control protein streptavidin – biophysical, small-molecule microarray, 635/667 nm fluorescence, artefact control for SMM compound annotation, primary screen (AID 1147); details: higher = more signal;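 also: signal reflects streptavidin binding to arrayed compounds as a control protein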
# [17] = probe aInhba binding on compound microarray – biochemical, small-molecule microarray, 635/667 nm fluorescence, primary screen (AID 1148); details: higher = more signal;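 also: score merges 667nm spot fluorescence with signal-to-noise for antibody binding to printed compounds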
# [18] = target: Torsin-1A (Homo sapiens) (UniProt O14656); test: TOR1A wild-type binding on microarray – cell lysate, small-molecule microarray, lysate, 635/667 nm, primary screen (AID 1149); details: COS7 hTOR1A-WT lysate, 635 nm fluorescence, higher = more signal
# [19] = target: Torsin-1A (Homo sapiens) (UniProt O14656); test: torsin A mutant lysate binding on microarrays – cell lysate, small-molecule microarray, COS7 lysate, 635/667 nm fluorescence, primary screen (AID 1150); details: COS7 hTOR1A mutant lysate, 635 nm fluorescence, higher = more signal;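 also: score pools 667 nm emission and signal to noise measuring lysate protein binding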
# [20] = system: Sonic hedgehog protein (Shh); test: Sonic hedgehog microarray binding compounds – biochemical, small-molecule microarray, 635/667 nm fluorescence, primary screen (AID 1151); details: 635 nm fluorescence, higher = more signal;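 also: Shh protein binding to compounds spotted on small-molecule microarray slides; score combines spot fluorescence intensity with signal-to-noise across triplicate slides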
# Follistatin (Homo sapiens), sequence (P19883 whole entry, looked up): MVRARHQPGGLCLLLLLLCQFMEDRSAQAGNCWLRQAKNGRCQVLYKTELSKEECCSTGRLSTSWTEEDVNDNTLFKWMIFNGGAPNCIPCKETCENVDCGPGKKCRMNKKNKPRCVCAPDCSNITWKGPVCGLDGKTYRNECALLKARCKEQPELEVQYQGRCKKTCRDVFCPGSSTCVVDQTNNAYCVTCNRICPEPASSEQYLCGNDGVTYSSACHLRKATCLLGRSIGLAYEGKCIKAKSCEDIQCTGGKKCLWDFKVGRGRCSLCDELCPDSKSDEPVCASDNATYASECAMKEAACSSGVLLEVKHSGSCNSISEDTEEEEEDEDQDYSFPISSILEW
# Fibroblast growth factor 2 (Homo sapiens), sequence (P09038 whole entry, looked up): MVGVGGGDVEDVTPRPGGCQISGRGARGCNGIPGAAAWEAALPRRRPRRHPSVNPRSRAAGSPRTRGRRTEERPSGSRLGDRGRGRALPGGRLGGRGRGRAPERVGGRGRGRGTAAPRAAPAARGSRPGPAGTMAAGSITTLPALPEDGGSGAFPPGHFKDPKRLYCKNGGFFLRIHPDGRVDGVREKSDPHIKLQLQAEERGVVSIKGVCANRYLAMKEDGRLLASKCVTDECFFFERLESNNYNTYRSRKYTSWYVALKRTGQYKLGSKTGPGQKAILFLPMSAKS
# Focal adhesion kinase 1 (Homo sapiens), sequence (Q05397 whole entry, looked up): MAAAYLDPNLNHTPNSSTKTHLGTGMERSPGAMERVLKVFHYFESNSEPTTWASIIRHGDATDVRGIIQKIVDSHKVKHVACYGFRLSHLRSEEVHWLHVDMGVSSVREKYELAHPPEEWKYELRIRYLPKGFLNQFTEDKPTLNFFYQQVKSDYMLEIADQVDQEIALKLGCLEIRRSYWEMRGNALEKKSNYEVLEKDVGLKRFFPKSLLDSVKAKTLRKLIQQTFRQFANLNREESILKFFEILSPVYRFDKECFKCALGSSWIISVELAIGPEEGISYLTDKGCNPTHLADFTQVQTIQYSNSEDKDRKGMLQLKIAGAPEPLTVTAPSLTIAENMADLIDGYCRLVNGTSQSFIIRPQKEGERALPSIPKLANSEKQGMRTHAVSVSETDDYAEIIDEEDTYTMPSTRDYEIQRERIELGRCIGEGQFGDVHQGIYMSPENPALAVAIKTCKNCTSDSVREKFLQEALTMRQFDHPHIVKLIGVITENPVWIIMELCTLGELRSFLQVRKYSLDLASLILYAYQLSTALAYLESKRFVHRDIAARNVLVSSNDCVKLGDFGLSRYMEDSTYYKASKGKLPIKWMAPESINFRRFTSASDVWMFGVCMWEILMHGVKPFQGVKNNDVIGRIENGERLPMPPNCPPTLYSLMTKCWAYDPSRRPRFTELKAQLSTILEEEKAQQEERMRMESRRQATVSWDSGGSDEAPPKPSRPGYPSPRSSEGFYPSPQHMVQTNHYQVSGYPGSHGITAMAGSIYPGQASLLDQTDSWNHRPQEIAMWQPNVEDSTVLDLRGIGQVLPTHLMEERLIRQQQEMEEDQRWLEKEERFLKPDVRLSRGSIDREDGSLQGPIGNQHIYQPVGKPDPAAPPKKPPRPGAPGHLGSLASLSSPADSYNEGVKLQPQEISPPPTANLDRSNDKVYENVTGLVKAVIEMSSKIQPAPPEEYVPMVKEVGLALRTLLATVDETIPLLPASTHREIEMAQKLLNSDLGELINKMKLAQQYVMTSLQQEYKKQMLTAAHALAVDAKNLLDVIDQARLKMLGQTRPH
# Streptavidin (Streptomyces avidinii), sequence (P22629 whole entry, looked up): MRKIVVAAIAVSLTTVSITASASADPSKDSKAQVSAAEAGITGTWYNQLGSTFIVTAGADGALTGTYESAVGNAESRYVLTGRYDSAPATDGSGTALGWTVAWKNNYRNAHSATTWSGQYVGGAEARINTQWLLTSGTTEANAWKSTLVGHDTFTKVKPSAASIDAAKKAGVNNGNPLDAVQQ
# Torsin-1A (Homo sapiens), sequence (O14656 whole entry, looked up): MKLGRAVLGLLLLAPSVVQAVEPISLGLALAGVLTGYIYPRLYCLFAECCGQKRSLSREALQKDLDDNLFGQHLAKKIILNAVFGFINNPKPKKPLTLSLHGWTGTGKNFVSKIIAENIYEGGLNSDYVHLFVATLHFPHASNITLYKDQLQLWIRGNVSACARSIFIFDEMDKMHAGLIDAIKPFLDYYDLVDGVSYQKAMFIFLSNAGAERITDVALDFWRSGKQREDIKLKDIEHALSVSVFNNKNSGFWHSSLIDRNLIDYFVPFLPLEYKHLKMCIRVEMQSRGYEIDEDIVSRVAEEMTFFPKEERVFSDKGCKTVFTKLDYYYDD
# Luciferin 4-monooxygenase (Photinus pyralis), sequence (P08659 whole entry, looked up): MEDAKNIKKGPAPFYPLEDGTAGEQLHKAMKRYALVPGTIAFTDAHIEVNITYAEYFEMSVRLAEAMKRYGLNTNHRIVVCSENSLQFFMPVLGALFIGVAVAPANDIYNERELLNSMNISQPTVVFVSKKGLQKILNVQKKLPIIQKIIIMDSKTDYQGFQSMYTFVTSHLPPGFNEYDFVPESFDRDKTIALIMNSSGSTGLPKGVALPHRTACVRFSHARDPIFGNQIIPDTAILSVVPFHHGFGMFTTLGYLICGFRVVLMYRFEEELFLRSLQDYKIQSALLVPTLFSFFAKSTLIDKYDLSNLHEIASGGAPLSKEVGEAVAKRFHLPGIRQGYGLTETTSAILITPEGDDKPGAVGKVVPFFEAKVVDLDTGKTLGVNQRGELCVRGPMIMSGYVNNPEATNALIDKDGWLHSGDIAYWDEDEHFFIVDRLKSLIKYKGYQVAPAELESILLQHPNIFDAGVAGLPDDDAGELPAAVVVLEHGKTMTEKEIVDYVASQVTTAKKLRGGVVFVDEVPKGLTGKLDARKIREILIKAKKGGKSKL
SMILES,composite z-score [1],composite z-score [2],composite z-score [3],composite z-score [4],composite z-score [5],composite z-score [6],z-score [7],composite z-score [8],composite z-score [9],z-score [10],composite z-score [11],z-score [12],z-score [13],z-score [14],z-score [15],composite z-score [16],composite z-score [17],composite z-score [18],composite z-score [19],composite z-score [20]
COc1ccc(CCNC(=O)[C@@]2(Sc3ccc(C)cc3)CC(=O)N(C(C)C)[C@@H]2c2ccc(CO)cc2I)cc1,0.622,0.178,0.0367,0.144,-0.147,-0.172,0.968,-0.979,-0.258,-0.436 (inactive),-0.161,-0.887 (inactive),0.844 (inactive),-0.295 (inactive),0.652 (inactive),-0.738,-0.0986,0.0086,-0.622,-0.156
COc1ccc([C@H]2OC[C@@H]3C[C@@H](Cc4ccccc4)C(=O)N32)cc1,1.3,0.527,-0.181,-0.0072,0.62,0.91,1.25,1.08,0.208,0.0077 (inactive),0.157,-0.316 (inactive),1.01 (inactive),0.978 (inactive),0.627 (inactive),-0.679,-0.0403,0.656,0.556,1.33
O=C1N(Cc2ccccc2)c2ccccc2[C@@H]2OC(c3ccc(OCCCO)cc3)=N[C@]12CCS(=O)(=O)c1ccccc1,0.218,1.2,0.564,0.92,1.15,0.311,-0.311,0.0829,1.19,-1.45 (inactive),0.443,-2.24 (inactive),-0.19 (inactive),3.13 (inactive),-0.406 (inactive),0.209,-0.0719,0.216,0.726,0.695
O=C(c1ccccc1)N1Cc2ccccc2C[C@@]2(COC(c3ccc(OCCCO)cc3)=N2)C1=O,2.32,1.23,0.242,0.905,1.34,1.45,0.604,0.663,0.71,-1.31 (inactive),0.406,-1.71 (inactive),-0.0668 (inactive),2.72 (inactive),-0.152 (inactive),0.298,0.167,0.655,0.787,1.33
CC(C)N1C(=O)[C@@]2(Cc3ccccc31)c1ccccc1C(=O)N(Cc1ccccc1Cl)[C@H]2c1ccc(CO)cc1,-0.145,-1.3,-0.236,-2.02,-1.17,-0.468,-0.176,-0.391,-0.0789,0.847 (inactive),-0.515,-2.27 (inactive),-1.68 (inactive),0.389 (inactive),-0.389 (inactive),-0.136,-0.29,-1.47,-0.848,-1.25
CCOC(=O)C[C@H]1[C@H](OC(=O)c2ccc(C(=O)c3ccccc3)cc2)[C@@H](NC(=O)c2ccccc2)c2cc(OCCCO)ccc2N1C(=O)c1ccc2ccccc2n1,1.03,1.06,0.281,0.788,-0.0746,-0.268,0.586,0.536,0.324,-0.417 (inactive),0.152,-0.0123 (inactive),0.0501 (inactive),3.66 (inactive),-0.712 (inactive),1.22,-0.0468,0.478,0.179,-0.25
CN1C(=O)C2C=CC(C(O)c3ccccc3)N(N(c3ccccc3)c3ccccc3)C2C1=O (stereo not given),1.95,-0.54,0.112,0.384,1.34,-0.0637,-0.516,0.03,0.489,1.07 (inactive),-0.117,0.653 (inactive),0.808 (inactive),-0.712 (inactive),0.635 (inactive),0.39,0.0051,-0.351,-0.398,0.522
CCCC=C(CCC)[C@@H](NC(=O)c1cccs1)c1ccc(C(F)(F)F)cc1,0.51,1.23,-0.201,0.936,0.572,0.0183,0.627,0.735,0.83,-2.34 (inactive),0.374,-3.78 (inactive),-0.407 (inactive),-0.761 (inactive),0.796 (inactive),0.882,0.473,0.598,0.704,1.18
C=CCOC(=O)[C@H]1[C@@H]2C(=O)O[C@@H](c3ccccc3)[C@@H](c3ccccc3)N2[C@@H](c2ccc(OCCOC(=O)[C@H]3C[C@H]4C(=O)N[C@@H](CCCC[N+](C)(C)C)C(=O)N4[C@H]3c3ccc(O)cc3)cc2)[C@]12C(=O)Nc1ccc(I)cc12,1.24,1.08,0.38,-0.154,1.38,1.14,0.694,1.27,0.0577,-0.666 (inactive),0.232,-0.326 (inactive),-0.615 (inactive),0.415 (inactive),-0.226 (inactive),0.134,0.0759,1.39,-0.243,2.22
COCCOC(=O)N1C(=O)[C@@]2(c3cc(C#CC4(O)CCCCCC4)ccc31)[C@H](c1ccccc1OCCO)N1[C@H](c3ccccc3)[C@H](c3ccccc3)OC(=O)[C@H]1[C@@H]2C(=O)N1CCN(c2ncccn2)CC1,0.701,1.05,0.782,0.662,1.19,0.846,-1.13,0.702,0.764,-1.04 (inactive),0.839,-1.86 (inactive),-0.354 (inactive),0.155 (inactive),0.411 (inactive),0.356,0.153,0.456,0.699,0.678
CCc1cccc(NC(=O)O[C@H]2[C@H](OC(=O)Nc3ccccc3-c3ccccc3)[C@@H](OC(=O)Nc3ccccc3-c3ccccc3)[C@@H](OC)O[C@@H]2CO)c1,2.04,1.31,0.69,1.02,1.02,0.179,-1.12,0.345,1.08,0.532 (inactive),0.729,-6.04 (inactive),-0.0932 (inactive),-0.655 (inactive),-0.756 (inactive),0.751,-0.0087,1.19,1.64,0.203
CN1C(=O)C2C=CC(C(O)c3ccc([N+](=O)[O-])cc3)N(N3CCCCC3)C2C1=O (stereo not given),0.922,1.18,0.115,0.938,1.12,0.651,-0.39,-0.0977,0.913,-0.661 (inactive),0.466,0.576 (inactive),-0.711 (inactive),1.01 (inactive),0.316 (inactive),0.901,0.464,0.319,0.603,-0.041
CC1(C)[C@@H]2CC(C(O)C3C=CC4C(=O)N(Cc5ccccc5)C(=O)C4N3n3cnnc3)=C[C@H]1C2 (stereo not given in full),0.356,1.19,0.218,0.744,0.86,0.321,-0.287,0.625,0.901,1.62 (inactive),0.253,-0.346 (inactive),0.132 (inactive),-0.126 (inactive),0.34 (inactive),0.512,-0.0375,1.49,1.33,0.414
C=CCNC(=O)[C@@H]1[C@H]2C(=O)O[C@H](c3ccccc3)[C@H](c3ccccc3)N2[C@H](c2ccc(OCCO)cc2)[C@@]12C(=O)Nc1ccc(C#CCC(C(=O)OC)C(=O)OC)cc12,2.67,1.2,0.913,0.641,0.85,0.582,-0.21,0.728,1.25,-1.08 (inactive),0.187,-3.86 (inactive),0.827 (inactive),0.488 (inactive),-1.19 (inactive),0.316,0.573,0.309,1.46,1.49
COC(=O)[C@@]1(Cc2ccccc2)N=C(c2ccc(OCCCO)cc2)O[C@H]1c1ccccc1,2.44,1.2,0.428,-0.381,0.385,1.65,-0.56,-0.63,0.609,-5.51 (inactive),0.912,-4.45 (inactive),0.35 (inactive),1.45 (inactive),-2.12 (inactive),-0.369,0.0816,0.348,1.74,-0.0883
O=C(c1ccccc1)N1C(=O)[C@]2(COC(c3ccc(OCCCO)cc3)=N2)Cc2ccccc21,3.28,1.2,0.628,0.988,1.4,1.1,-0.345,0.443,1.12,-1.19 (inactive),0.363,-3.03 (inactive),-0.382 (inactive),1.03 (inactive),0.822 (inactive),0.532,0.249,0.273,0.87,0.658
CCCCCN1CC=CC23O[C@@H]4C=CCCOC(=O)C4[C@H]2C(=O)N(CCCCCO)[C@@H]3C1=O (stereo not given in full),0.587,0.0287,-0.383,0.302,-1.03,-0.347,1.4,-0.582,0.796,0.0192 (inactive),-0.619,0.477 (inactive),-0.978 (inactive),-0.895 (inactive),-0.443 (inactive),-0.729,-0.157,1.82,0.843,0.225
CCC[C@@H]1C[C@@]1(CCC)[C@@H](NS(=O)(=O)c1cccc2cccnc12)c1ccc(Cl)cc1,0.265,1.06,0.249,0.285,0.0155,-1.68,2.3,-0.605,0.701,0.19 (inactive),0.0298,-2.15 (inactive),-0.0939 (inactive),-0.754 (inactive),0.852 (inactive),0.633,0.0966,-0.405,0.177,-1.33
